# Measured values taken from the supplement of paper PMC6555819.
# Tests used:
# Assay in all cases: PBM binding z-score (relative to random genomic background probes); higher = stronger binding; sequences stand for … in GC…GCGATTGACAGCGTAGAATGAAGG
# [1] = tested on: FXR:RXRa (NR concentration 270 nM, RXRa partner concentration 90 nM)
# How it was run: (§1)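 Scanned fluorescence from custom Agilent 4×180K protein-binding microarrays was regression-normalized. Binding z-scores use random background probes as reference. Ligand-free nuclear receptor dimers were incubated on the arrays for 1 h and detected with antibodies against each partner (one per run).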
# [2] = tested on: LXRa:RXRa (NR concentration 270 nM, RXRa partner concentration 90 nM)
# How it was run: as §1
# [3] = tested on: LXRa homodimer (NR concentration 270 nM)
# How it was run: as §1
# [4] = tested on: LXRb:RXRa (NR concentration 270 nM, RXRa partner concentration 90 nM)
# How it was run: as §1
# [5] = tested on: LXRb homodimer (NR concentration 270 nM)
# How it was run: as §1
# [6] = tested on: PPARa:RXRa (NR concentration 270 nM, RXRa partner concentration 90 nM)
# How it was run: as §1
# [7] = tested on: PPARg:RXRa (NR concentration 180 nM, RXRa partner concentration 90 nM)
# How it was run: as §1
# [8] = tested on: PPARg:RXRa 270nM:90nM, anti-RXR (NR concentration 270 nM, RXRa partner concentration 90 nM)
# How it was run: as §1
# [9] = tested on: PPARg:RXRa 30nM:10nM, anti-RXR (NR concentration 30 nM, RXRa partner concentration 10 nM)
# How it was run: as §1
# [10] = tested on: PPARg:RXRa 90nM:30nM, anti-RXR (NR concentration 90 nM, RXRa partner concentration 30 nM)
# How it was run: as §1
Sequence,PBM binding z-score [1],PBM binding z-score [2],PBM binding z-score [3],PBM binding z-score [4],PBM binding z-score [5],PBM binding z-score [6],PBM binding z-score [7],PBM binding z-score [8],PBM binding z-score [9],PBM binding z-score [10]
TCTTGTAGATCAACGGGAGGTTAAGAAAGATCGA,0.553,1.31,0.00977,1.17,0.12,1.49,-0.121,1.58,2.52,2.01
CAAACTAGGTCAAGAGGTGAAAGTCCGCTTCCCG,5.13,3.89,0.764,2.66,0.24,5.8,8.82,7.36,5.81,7.88
GCTCGGAGGCCAAGGTCAGAGCTTTGTCCGTAGA,1.41,1.03,-0.427,0.907,-1.5,1.85,0.0755,1.47,-0.393,0.573
TATACAGGGTGAAAGGCCAGAGTACGAATGTCGA,0.996,0.959,-0.157,1.08,0.982,3.14,5.05,5.48,4.23,5.46
ACTAGCAGGCCAAGGGTCACTCATGATTAGTCCG,2.27,2.25,0.295,2.52,-0.498,4.38,7.52,7.48,6.27,7.65
ATCTATAGGTAACCAAGTTCAGTGAATGCCGAAC,0.275,0.814,0.873,0.556,0.386,1.01,0.856,0.848,0.142,0.641
ACTATTAGTTGACTTAGGGCCACCGATACGACGC,0.803,0.394,0.324,0.152,0.713,0.121,1.07,0.422,0.18,0.363
CGTCCAAGTTCAACTAAGGTAACGTAAAGCACGC,4.27,3.59,1.01,2.17,0.515,3.15,1.14,1.5,0.189,0.966
TCATATAGGAAAAGGTGAAAGTCGAACGATATGA,1.2,1.15,-0.161,1.4,-0.24,2.46,1.45,3.09,4.54,4.05
TCTGGTAGATCAATAGAGGTTAAGAAAGTGCGCT,0.764,3.4,0.62,1.81,-0.161,1.62,-0.137,1.4,2.44,1.78
GCTAGCAGGCCATTTGGGTCACACAATGACGGGC,0.201,0.0992,-0.68,0.327,-0.778,1.89,1.2,1.09,-0.147,0.392
GTACCAAGGTGAATAGGTCGCTGATGAGTAGGCG,0.713,0.531,-0.254,0.0295,-0.695,1.95,1.48,1.74,0.17,1.14
AGAATGAGGTTATGATCAGGGAAACAGAATACAT,1.66,1.52,-0.0293,1.41,-0.275,2.83,1.86,1.65,1.17,1.03
CTCGAAAGGTCGGTTGAGGTGAGGATACGGATAA,3.07,1.84,-0.0492,1.43,-0.104,2.68,0.677,1.09,0.294,1.02
ACAGACAGGTGATTGAAGGTAACTCAGCTGGACG,0.407,0.000463,-0.444,-0.451,-0.457,0.0856,0.626,-0.0372,0.0722,-0.274
TGAATGAGGTTAAAGATCAGGCAACGTGGCGTCG,2.94,2.82,-0.471,1.4,0.134,4.85,5.51,6.49,5.01,6.3
CAAACTCGGTCACGAAAGGTCAAAGTCGAATGAC,6.39,7.32,7.74,6.5,2.6,5.95,6.08,5.84,2.68,5.51
CCTTACGGGTCACTGAAAGGTTATAGCATTTGGA,5.83,4.87,0.976,4.17,0.221,5.59,5.13,5.03,2.12,3.38
AGAGCGAGGGCAATGAGTTGATAGCACGGGTGGC,-0.116,-0.109,-0.331,-0.283,-0.845,0.406,0.562,-0.152,-0.57,-0.736
TCTATTAATTGAAGGGCAACCGACGAGTCCGTTT,0.489,1,1.77,0.808,0.497,1.16,0.0188,1.99,3.93,2.74
CATACAGGGTCAGCTAGGCCAGAGTGGGGACGGC,4.45,2.94,0.0582,2.72,0.724,4.31,2.96,3.01,0.597,1.9
CGATCTAGGTCATCCAGGACAGTGAATACATTGA,4.46,2.5,0.582,2.09,0.272,4.82,7.36,6.3,3.7,5.8
ACTCGGAGGACAAAGGTCAGAGCGACGCCAGTGA,4.14,4.3,1.14,3.61,0.216,4.97,7.85,6.9,5.06,7.27
CGAACGAGGGCATGAGTTGATTGCAAATGCCGAT,0.319,0.271,-0.529,-0.0625,-0.873,1.14,1.26,1.58,0.205,1.08
CCTACTGAGCCAAAGGTCATTGATTCCAATGCTC,5.45,5.55,4.66,5.13,2.18,5.53,8.72,8.74,7.32,9.2

Sequence,PBM binding z-score [1],PBM binding z-score [2],PBM binding z-score [3],PBM binding z-score [4],PBM binding z-score [5],PBM binding z-score [6],PBM binding z-score [7],PBM binding z-score [8],PBM binding z-score [9],PBM binding z-score [10]
ATCGAACGGTCGAAGGTGAGTATACCCACCCGAA,-0.145,-0.0927,-0.458,-0.384,-0.206,0.517,1.03,1.22,0.0354,0.698
ATATGTAGGTTACATCCGGGTTATTCAGGCTATG,0.937,3.18,0.529,1.71,0.53,3.59,5.15,4.27,2,3.64
CCTAGTTGGTCAGGAGTTCACACACCGGATATGA,1.64,2.22,1.92,1.85,0.3,2.2,1.24,1.95,0.752,1.49
CAAACTAGGTCAAAGGTCAAATTCGAGCCAACCA,8.57,7.2,6.34,7.43,4,7.66,14.1,11.5,12.7,14
CCGACTGGGGCGAAGGTTACCATACTCAGTACGA,-0.11,-0.108,-0.381,0.654,-1.24,3.09,7.04,7.02,5.36,6.85
ACTTACGGGTCAACGCGGTTATAGCACGCGTATA,6.63,4.76,0.698,4.08,0.727,5.52,4.9,5.47,1.84,4.14
AGAACGAGGGCACGCTGAGTTGATCGCAGAGTAG,0.98,0.604,-0.623,0.0852,-0.872,2.16,1.93,1.66,0.193,0.789
CCGACTGGGGCAAAGGTTACCCTACTCAGTACGA,1.55,1.36,0.204,1.69,-1.04,4.95,10.4,8.13,8.18,9.15
ACTATTAGTTGAGACCAGGGCAACCGATAGGTTG,0.433,-0.242,-0.0882,-0.177,0.0937,0.067,0.508,0.263,0.00186,-0.189
ACTATTAGTTGACGTAGGGCAACCGATACGACGC,-0.0128,-0.0574,0.207,-0.148,0.503,-0.147,1,0.00726,0.129,0.289
ATAAGTAGGTTAGCTGGGGTCATTCAGACTAGGC,4.71,5.52,3.28,4.94,1.18,5.41,6.1,5.42,3,5.01
ATATGTATGTTAGCTGGGGTCATTCAGACTAGGC,3.96,4.22,1.92,4.33,1.31,4.48,2.06,2.85,1.26,2.08
TTACCATGGTGAAAGGTCGTTGATGCACGCCTTG,1.54,1.93,0.41,2.22,-0.316,4.04,5.88,6.89,5.62,8.01
ATCGAAAGGTCGACGAGGTGAATATACACCGTTT,5.37,3.82,0.162,3.31,0.511,4.54,3.21,3.62,1.4,2.47
TCTTATAGGTAAATGCTAGGTGAAAGTCCGATCT,1.33,1.6,0.477,1.11,0.669,1.27,0.531,2.5,3.79,3.41
ATCTCTAGGTAAAGCTCAGTGAAAGATCGATAGA,0.281,0.0459,-0.107,-0.256,0.358,0.297,0.103,0.333,0.3,0.095
ACAGACAGGTGAGGGAAGGTAACTCAGCTGGACG,0.596,0.155,-0.368,-0.181,-0.443,0.389,0.791,-0.0319,-0.39,-0.182
TCGACTAGGTTAGTCGGGGCATTCAGCCAACATA,-0.0811,-0.0624,-0.672,-0.0911,-0.943,0.668,0.144,1.05,1.49,1.12
CTCGGAAGGTCGTGCTCAGGTGAGTATACCAAAC,1.88,1.55,-0.00824,1.29,-0.534,2.79,0.376,1.25,0.069,0.755
GTACCAAGGTGAATAGGTCGTTCATGAGTAGGCG,0.8,1.02,0.137,0.601,-0.594,2.17,1.4,1.69,0.0443,0.958
GGAACGAGGGCAAGTTGATAACAGAGTTTGATGG,0.773,0.307,-0.071,0.262,-0.233,1.76,1.52,1.14,0.316,1.03
TCTATGAGTTGAAGGGCAACCGACGAGTCCGTTT,0.419,0.7,-0.373,0.405,-0.437,1.2,0.607,1.51,2.54,2.22
CCGACTGGGGCAAAGGCTACCATACTCAGTACGA,-0.192,-0.314,-0.186,-0.213,-1.35,2.78,6.74,6.84,5.04,6.61
GCGACTGGGGCATCAGCAGGTCACCATAACTTAA,0.886,1.37,0.749,2.27,-0.977,2.79,2.16,2.13,0.0296,1.03
